# Experimental data from PubChem BioAssay (EPA / NIEHS).
# Values joined by “and” are separate entries in the source; they are usually repeats but may differ in a detail not shown here. Identical values can stand only once. Results filed as inconclusive are left out. Some structures have more than one record in an assay (separate samples or runs), and their calls can disagree. Active and inactive are the calls of the source. Rule for the calls: active = hit-call score of the fitted dose curve at least 0.9, where 1 is the maximum; inconclusive = response in the unintended direction; inactive = score below 0.9.
# Target: Cellular tumor antigen p53 (Homo sapiens) (UniProt P04637)
# Sequence (P04637 whole entry, looked up): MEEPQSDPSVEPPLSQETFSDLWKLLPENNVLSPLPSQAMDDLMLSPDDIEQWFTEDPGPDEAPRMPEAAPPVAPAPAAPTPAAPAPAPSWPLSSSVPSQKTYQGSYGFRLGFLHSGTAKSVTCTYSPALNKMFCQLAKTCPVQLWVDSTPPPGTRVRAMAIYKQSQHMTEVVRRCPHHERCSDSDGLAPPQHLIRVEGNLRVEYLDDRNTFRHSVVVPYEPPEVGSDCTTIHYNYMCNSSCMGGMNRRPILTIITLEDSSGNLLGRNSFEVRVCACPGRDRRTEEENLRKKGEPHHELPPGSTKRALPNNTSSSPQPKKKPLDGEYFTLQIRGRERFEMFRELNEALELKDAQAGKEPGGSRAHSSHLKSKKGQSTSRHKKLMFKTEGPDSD
# Experiment: TOX21_p53_BLA_p3_ratio: Tox21 HCT-116 p53 Agonism Beta-lactamase Assay, Ratio, Phase 3 (AID 2283596)
# From the text: TOX21_p53_BLA_p3 is a cell-based, single-readout assay that uses HCT116, a human intestinal cell line, […] in a 1536-well plate.TOX21_p53_BLA_p3_ratio is an assay readout measuring reporter gene via receptor activity and designed using inducible reporter (beta lactamase induction) detected with GAL4 b-lactamase reporter gene. The signal is derived from the ratio of cleaved (ch2) to uncleaved (ch1) reporter gene substrate used as the measure of target activity.Data from the assay component TOX21_p53_BLA_p3_ratio was analyzed into 1 assay endpoint. This assay endpoint, TOX21_p53_BLA_p3_ratio, was analyzed in the positive analysis fitting direction relative to DMSO as the negative control and baseline of activity. Using a type of inducible reporter, gain-of-signal activity can be used to understand changes in the reporter gene as they relate to the gene TP53. Furthermore, this assay endpoint can be referred to as a primary readout, because this assay has produced multiple assay endpoints where this ratio serves a reporter gene function to understand target activity. To generalize the intended target to other relatable targets, this assay endpoint is annotated to the DNA binding intended target family, where the subfamily is tumor suppressor.
# Thawing Method: Place 14 mL of pre-warmed thaw medium into a 15 mL of conical tub. Remove the vial of cells to be thawed from liquid nitrogen and thaw rapidly by placing at 37C in a water bath with gentle agitation for 1-2 minutes. Decontaminate the vial by wiping with 70% ethanol before opening in a biological safety cabinet. Transfer the vial contents drop-wise into 14 mL of thaw medium in a sterile 15-mL conical tub. Centrifuge cells at 900 rpm for 4 minutes and resuspend in thaw medium. Transfer contents to the T75 tissue culture flask containing Thaw Medium and place flask in a humidified 37C/5% CO2 incubator. Switch to growth medium at first passage.Propagation Method: Aspirate medium, rinse once in DPBS, add 0.25% Trypsin/EDTA and swirl to coat the cell evenly. Add an equal volume of Growth Medium to inactivate Trypsin after 2-3 minutes incubation at 37C. Centrifuge cells at 900 rpm for 4 minutes and resuspend in growth medium. Cell should be passage or fed at least twice a week.Assay Protocol: Harvest cells from culture in growth medium and resuspend in assay medium. 2.2 Dispense 4000 cells/5 uL/well into 1536-well black/clear bottom plates using a Multidrop dispenser. After the cells were incubated at 37C for 5 hours, 23 nL of compounds dissolved in DMSO were transferred to the assay plate by a PinTool resulting in a 217-fold dilution. Incubate the plates for 16 hours at 37C, 5% CO2. Add 1 uL of 6X LiveBLAzer FRET B/G (CCF4-AM) Substrate Mixture to each well using a BioRAPTR dispenser and incubate the plates at room temperature for 2 hours. Measure fluorescence intensity at 460 and 530 nm emission and 405 nm excitation by an Envision detector. Data is expressed as the ratio of 460nm/530nm emissions. Add 4 uL of Cell-titer Glo to each well using BioRAPTR and incubate the plates at room temperature for 2 hours. Measure fluorescence intensity by a VewLux plate reader.
SMILES,outcome,AC50
C=CC(=O)OCCOCCOCC,inactive,–
CCCCCCCCC,inactive,–
C=C(C)C(=O)O[C@H]1C[C@@H]2CC[C@@]1(C)C2(C)C,inactive,–
CC(CN1c2ccccc2Sc2ccccc21)N(C)C (stereo not given),inactive,–
CC(=O)OCCOC(C)=O,inactive,87.2 µM (active)
NNc1nc(-c2ccc(N)cc2)cs1,inactive,–
CCCCCC=CCC(=O)OC,inactive,–
C#C[C@]1(O)CC[C@H]2[C@@H]3CCC4=Cc5oncc5C[C@]4(C)[C@H]3CC[C@@]21C,inactive,–
CC(=O)OCC=Cc1ccccc1,inactive,–
CC1CC(OC(=O)c2ccccc2O)CC(C)(C)C1 (stereo not given),inactive,–
O=C1CCCCCCCCCCOCCCCO1,inactive,–
COc1ccc(OC)c(OC)c1,inactive,–
CC1=CCC2C(C1)C2(C)C (stereo not given),inactive,–
O=C1c2ccccc2C(=O)N1SC1CCCCC1,inactive,57 µM (active)
O=c1cc(-c2ccccc2)oc2cc(O)cc(O)c12,inactive,–
CC(C)(C)C(=O)c1ccccc1,inactive,–
CC(O)C(C)O (stereo not given),inactive,–
CC1(CO)CN(c2ccccc2)NC1=O (stereo not given),inactive,–
CC(=O)[C@H]1CC[C@H]2[C@@H]3CC=C4C[C@@H](O)CC[C@]4(C)[C@H]3CC[C@]12C,inactive,–

SMILES,outcome,AC50
CC(C)C(C)(C)C(C)(C)C(C)(C)S,inactive,–
CCCCCCCCCCCCCCCC(=O)O,inactive,–
CCOc1ccccc1OCC,inactive,–
CCCCCCCCC=O,inactive,–
OCCOCCOCCOCCO,inactive,–
O=C(O)c1ccc([N+](=O)[O-])cc1,inactive,–
CN(C)C(=N)N=C(N)N,inactive,–
O=C(O)CCCCC1CCSS1 (stereo not given),inactive,–
O=C(O)c1snc(Cl)c1Cl,inactive,–
O=C(O)c1cccc(C(F)(F)F)c1,inactive,–
CCC(C(=O)NC(N)=O)c1ccccc1 (stereo not given),inactive,–
CN(C)CCOCCN(C)C,inactive,–
O=C(Nc1ccccc1)c1cc([N+](=O)[O-])ccc1Cl,inactive,–
CC(C)OP(=O)(CP(=O)(OC(C)C)OC(C)C)OC(C)C,inactive,–
CC(CCO)CCc1ccccc1 (stereo not given),inactive,–
O=Nc1ccc(Nc2ccccc2)cc1,–,77.1 µM (active) and 61.3 µM (active)
ClCCCl,inactive,–
C/C=C(\C)C(=O)OCc1ccccc1,inactive,–
NCCOCCO,inactive,–
